# Source: PubChem BioAssay
# Active and inactive are the calls of the source. Unless noted, no rule for the calls is given here.
# Key:
# [1] = HepG2 liver cancer cell viability effects, profiling panel, resazurin fluorescence, 24 h, PK04 Diversity Set (AID 1172); settings: higher = more signal; also: test concentration not given here
# [2] = basal S. cerevisiae growth modulation, no modifier, primary screen, OD600, strain BY4716, 24 h, basal condition (AID 1173); settings: OD600, 24 h, higher = more signal, called active from +8 up or from −8 down
# [3] = MM1S myeloma cell viability, profiling panel, resazurin fluorescence, basal, 24 h, PK04 Diversity Set (AID 1174); settings: higher = more signal, called active from +8 up or from −8 down;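 also: MM1S multiple myeloma cell line; test concentration not given here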
# [4] = target: Dihydroorotate dehydrogenase (quinone), mitochondrial (Plasmodium falciparum (isolate 3D7)) (UniProt Q08210); experiment: PfDHODH enzyme inhibitors, primary screen, biochemical, C-terminal His tag, absorbance 600 nm (AID 1175); settings: DCIP absorbance 600 nm, higher = more signal, called active from +8 up or from −8 down;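 also: recombinant parasite enzyme with a five histidine tag at its C terminus; test concentration not given here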
# [5] = P. aeruginosa biofilm formation inhibitors, primary screen, strain PAO1, LB-PBS medium, absorbance 600 nm (AID 1176); also: test concentration not given here; settings: P. aeruginosa PAO1 growth/biofilm, A600, 12 h; higher = more signal
# [6] = S. cerevisiae RM11-1a growth modifiers, primary screen, strain RM11-1a, OD600, basal, 24 h (AID 1177); settings: OD600, 24 h, higher = more signal, called active from +8 up or from −8 down;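 also: cultures grown under basal conditions with no added stressor; test concentration not given here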
# [7] = E. coli acrAB mutant growth effects, primary screen, E. coli filamentation inducers, strain DRC39, OD650, 24 h (AID 1178); settings: higher = more signal, called active from +8 up or from −8 down;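 also: growth measured as culture turbidity by optical density at 650 nm; test concentration not given here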
# [8] = E. coli acrAB mutant growth effects, primary screen, E. coli filamentation inducers, strain DRC39, OD650, 48 h (AID 1179);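 also: screen aims at cell division blockers that make cells filament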; settings: E. coli DRC39 delta-acrAB growth, higher = more signal, called active from +8 up or from −8 down
# [9] = RPMI8226 myeloma cell viability, profiling panel, resazurin fluorescence, basal, 24 h, PK04 Diversity Set (AID 1180); settings: higher = more signal;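 also: RPMI8826 multiple myeloma cell line at 5000 cells per well; test concentration not given here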
# [10] = target: E3 ubiquitin-protein ligase XIAP (Homo sapiens) (UniProt P98170); experiment: XIAP binders, primary screen, biophysical, small-molecule microarray, fluorescence 635 nm (AID 1181); settings: small-molecule microarray binding, higher = more signal;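 also: score merges 667 nm emission and signal to noise over triplicate slides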
# E3 ubiquitin-protein ligase XIAP (Homo sapiens), sequence (P98170 whole entry, looked up): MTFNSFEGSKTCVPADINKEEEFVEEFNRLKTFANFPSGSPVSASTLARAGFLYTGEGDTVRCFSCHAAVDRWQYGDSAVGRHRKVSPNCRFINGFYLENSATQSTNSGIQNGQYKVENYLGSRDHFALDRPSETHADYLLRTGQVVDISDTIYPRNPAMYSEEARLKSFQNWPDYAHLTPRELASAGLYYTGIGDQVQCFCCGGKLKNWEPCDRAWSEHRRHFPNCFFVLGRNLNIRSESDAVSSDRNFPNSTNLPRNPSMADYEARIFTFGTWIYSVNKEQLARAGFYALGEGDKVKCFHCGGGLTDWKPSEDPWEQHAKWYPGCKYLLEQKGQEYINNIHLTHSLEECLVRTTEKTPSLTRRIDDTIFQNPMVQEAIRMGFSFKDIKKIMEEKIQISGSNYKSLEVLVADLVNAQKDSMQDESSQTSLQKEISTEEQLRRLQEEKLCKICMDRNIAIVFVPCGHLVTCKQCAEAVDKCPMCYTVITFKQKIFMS
# Dihydroorotate dehydrogenase (quinone), mitochondrial (Plasmodium falciparum (isolate 3D7)), sequence (Q08210 whole entry, looked up): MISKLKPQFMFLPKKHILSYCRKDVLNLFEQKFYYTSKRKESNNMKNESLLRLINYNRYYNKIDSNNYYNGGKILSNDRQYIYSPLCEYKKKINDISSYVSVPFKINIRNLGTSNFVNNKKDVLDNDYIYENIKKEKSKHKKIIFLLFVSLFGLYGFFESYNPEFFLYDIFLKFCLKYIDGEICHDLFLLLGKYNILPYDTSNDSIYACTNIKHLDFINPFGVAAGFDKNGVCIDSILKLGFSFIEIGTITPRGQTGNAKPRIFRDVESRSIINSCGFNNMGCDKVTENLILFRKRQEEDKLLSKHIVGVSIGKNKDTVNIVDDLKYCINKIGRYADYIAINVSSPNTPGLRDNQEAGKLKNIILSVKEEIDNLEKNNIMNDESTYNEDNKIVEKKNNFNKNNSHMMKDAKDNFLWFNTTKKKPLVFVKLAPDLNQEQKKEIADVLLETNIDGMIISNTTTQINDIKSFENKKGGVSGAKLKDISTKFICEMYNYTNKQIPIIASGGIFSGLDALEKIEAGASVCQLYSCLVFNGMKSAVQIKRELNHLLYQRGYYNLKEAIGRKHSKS
SMILES,z-score [1],z-score [2],z-score [3],composite z-score [4],z-score [5],z-score [6],z-score [7],z-score [8],z-score [9],composite z-score [10]
O=C1NC(=O)C2C1C=CC(C(O)c1ccc(F)cc1)N2Nc1ccc(Cl)cc1Cl (stereo not given),-2.15,-16.3 (active),-1.28 (inactive),0.827 (inactive),1.06 (inactive),-8.86 (active),-0.2 (inactive),-1.52 (inactive),-1.79,0.285
COCCOC(=O)N1C(=O)[C@@]2(c3cc(C#CCNC(N)=O)ccc31)[C@H](C(N)=O)[C@H]1C(=O)O[C@H](c3ccccc3)[C@H](c3ccccc3)N1[C@@H]2c1ccc(O)cc1,0.296,-0.156 (inactive),-0.477 (inactive),0.303 (inactive),1.01 (inactive),0.532 (inactive),0.769 (inactive),1.33 (inactive),-0.392,-0.245
N#Cc1ccc(NN2C(C(O)c3ccc(B(O)O)cc3)C=CC3CN(c4ccccc4)C(=O)C32)cc1 (stereo not given),-0.595,-15.4 (active),-1.25 (inactive),-0.883 (inactive),0.475 (inactive),1.56 (inactive),0.898 (inactive),0.934 (inactive),-0.662,-0.0917
COC(=O)C(CC#Cc1ccc2c(c1)[C@]1(C(=O)N2)[C@H](c2ccc(OCCO)cc2)N2[C@H](c3ccccc3)[C@H](c3ccccc3)OC(=O)[C@H]2[C@@H]1C(N)=O)C(=O)OC,-0.156,1.17 (inactive),-0.551 (inactive),-1.24 (inactive),2.88 (inactive),2.32 (inactive),0.448 (inactive),0.287 (inactive),-1.43,0.13
CO[C@H]1O[C@H](CO)[C@@H](OC(=O)CCc2ccccc2)[C@@H]2OC(=O)[C@@H](Cc3ccc4ccccc4c3)C/C=C/C[C@H](Cc3ccc4ccccc4c3)C(=O)O[C@@H]12,-0.826,-0.998 (inactive),-0.333 (inactive),-1.32 (inactive),-0.0558 (inactive),-1.11 (inactive),0.552 (inactive),0.9 (inactive),-0.591,0.0302
COC(=O)[C@@]1(Cc2ccccc2)[C@H]2c3cc(C(=O)N(C)C)n(CCF)c3C[C@H]2CN1C(=O)c1ccccc1,-0.537,1.34 (inactive),-0.878 (inactive),0.288 (inactive),0.715 (inactive),0.155 (inactive),-0.407 (inactive),0.0857 (inactive),-0.329,0.0635
